Experimental data reported in PubChem BioAssay AID434989 (The Scripps Research Institute Molecular Screening Center, 2010).
Among all 330,000 compounds or so, about 1,400 (0.42%) were called active.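 Rule for the calls: active = inhibition above its plate's threshold, mean inhibition of all tested compounds on the plate plus 3 SD (cut at about 37% in these data); inactive = the rest.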 The sample as a whole holds a higher share of actives than the screen did.

Biological target: Orexin/Hypocretin receptor type 1 (Homo sapiens) (UniProt O43613)
Assay: OX1R (HCRTR1) antagonists, primary screen, fluorescence, CHO/OX1R cells, Fluo-8 calcium, orexin A (AID 434989);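 note: 0% = orexin A challenge wells and 100% = SB-334867-A antagonist wells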
Conditions: Fluo-8 calcium fluorescence, at 5 µM, hits give high values

Sequence of Orexin/Hypocretin receptor type 1 (Homo sapiens) (O43613 whole entry, looked up): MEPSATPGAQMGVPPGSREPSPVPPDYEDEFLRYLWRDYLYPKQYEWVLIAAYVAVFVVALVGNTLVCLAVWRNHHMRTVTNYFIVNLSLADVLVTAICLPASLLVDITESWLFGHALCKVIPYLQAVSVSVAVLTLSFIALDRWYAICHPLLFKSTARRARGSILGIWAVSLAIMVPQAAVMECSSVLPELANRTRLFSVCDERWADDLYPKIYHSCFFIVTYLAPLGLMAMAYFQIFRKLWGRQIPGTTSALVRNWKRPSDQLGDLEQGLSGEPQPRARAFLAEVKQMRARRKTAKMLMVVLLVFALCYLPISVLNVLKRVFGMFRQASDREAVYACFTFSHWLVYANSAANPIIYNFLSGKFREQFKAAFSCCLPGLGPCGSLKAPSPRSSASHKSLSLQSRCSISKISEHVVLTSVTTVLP

inhibition, inactive:
Cc1ccc(S(=O)(=O)N2C[C@@H]3CCCC[C@@H]3[C@@H](C)[C@H]2c2cn(Cc3ccccc3)c3ccc(F)cc23)cc1 6.16%
COc1cc(OC)cc(C(=O)NC(C(=O)N2CCC2)C(C)C)c1 (stereo not given) -9.6%
COc1ccccc1NC(=O)COC(=O)CNC(=O)C1CCCCC1 -0.83%
COc1ccccc1NC(=O)CCCc1c[nH]c2ccccc12 -3.22%
Cn1nnnc1SCC(=O)Nc1nc2ccccc2s1 -5.36%
CC(C)(C)OC(=O)C1=C(CO)CS[C@@H]2[C@H](NC(=O)Cc3ccccc3)C(=O)N12 1.11%
CCc1ccccc1OCC(=O)Nc1ccc2c(c1)OCCO2 3.6%
CC[C@]12c3[nH]c4ccc(OC)cc4c3CCN1C(=O)C(CC(=O)NCCN1CCOCC1)C[C@@H]2C(=O)N1CCN(C(=O)C2CC2)CC1 (stereo not given in full) -6.98%
O=C1CSc2ccc(C(=O)NCc3ccccn3)cc2N1 7.19%
Cc1noc(C)c1NC(=O)Nc1cccc2c1O[C@H](CN(C)C(=O)Nc1ccccc1)[C@@H](C)CN([C@H](C)CO)C2=O 1.33%
CCOC(=O)[C@H]1[C@H]2COc3ccccc3[C@@H]2N2C(=O)CN(Cc3ccccc3)C(=O)[C@@]12C -30.6%
Cn1c(N)c(C(=O)COC(=O)c2cccc(S(=O)(=O)N3CCOCC3)c2)c(=O)n(C)c1=O -27.4%
CCc1ccccc1NC(=O)c1ccc2snnc2c1 -1.72%
CC1CCCCC1NC(=O)Cn1c(=O)cnc2ccccc21 (stereo not given) -6.73%
NCCN1CCN2C(=O)CN(C(=O)c3ccccc3)CC12 (stereo not given) 3.19%
Cc1noc(C)c1S(=O)(=O)N(C)C[C@H]1Oc2ccc(NC(=O)C3CCCCC3)cc2C(=O)N([C@H](C)CO)C[C@@H]1C -7.01%
O=C(Cn1ccc2cc(S(=O)(=O)N3CCCC3)ccc21)NCc1ccccc1 -25.5%
CC1CCN(c2oc(-c3ccccc3F)nc2C#N)CC1 -6.67%
CCOc1ccccc1Nc1ccc2nonc2c1[N+](=O)[O-] -9.48%
CC(C#N)OC(=O)c1cccnc1SCC(=O)Nc1ccc2c(c1)OCO2 (stereo not given) -1.89%
O=C(COC(=O)C1CCCO1)Nc1nc(-c2ccc(F)cc2)cs1 (stereo not given) -7.58%

inhibition, active:
O=C(N/N=C/c1c(Cl)[nH]c2ccccc12)c1sc2ccccc2c1Cl 92.7%
O=C(Nc1ccc2ccccc2c1)Nc1ccc2snnc2c1 41.4%
CCOC(=O)CC1C(=O)NCCN1c1nc2c(C)cccn2c(=O)c1/C=C1\SC(=S)N(C(C)CC)C1=O (stereo not given) 78.6%
Cn1c(N)c(C(=O)COC(=O)c2ccc3ccccc3c2)c(=O)n(C)c1=O 51.1%
